# PubChem BioAssay AID1445 (SRMLSC, 2008)
# Where “and” joins values, the source holds several entries; their conditions need not be identical. Equal values may be shown once. The campaign covered roughly 220,000 compounds. About 910 (0.41%) were called active. This is one part of a sample in which actives are shown more often than they occur.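 The calls were made as follows: active = primary inhibition above the hit cutoff, then over 50% inhibition at one or more dose response concentrations (cut at about 23% in these data, passing the limit was not always enough); inconclusive = conflicting primary data, or primary hits not chosen for dose response; inactive = low primary inhibition, or under 50% at every dose.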 Entries with a potency or affinity are not part of this list. Some structures have more than one record in an assay (separate samples or runs), and their calls can disagree.
# Target: Aminopeptidase N (Plasmodium falciparum (isolate 3D7)) (UniProt O96935)
# Sequence (O96935 whole entry, looked up): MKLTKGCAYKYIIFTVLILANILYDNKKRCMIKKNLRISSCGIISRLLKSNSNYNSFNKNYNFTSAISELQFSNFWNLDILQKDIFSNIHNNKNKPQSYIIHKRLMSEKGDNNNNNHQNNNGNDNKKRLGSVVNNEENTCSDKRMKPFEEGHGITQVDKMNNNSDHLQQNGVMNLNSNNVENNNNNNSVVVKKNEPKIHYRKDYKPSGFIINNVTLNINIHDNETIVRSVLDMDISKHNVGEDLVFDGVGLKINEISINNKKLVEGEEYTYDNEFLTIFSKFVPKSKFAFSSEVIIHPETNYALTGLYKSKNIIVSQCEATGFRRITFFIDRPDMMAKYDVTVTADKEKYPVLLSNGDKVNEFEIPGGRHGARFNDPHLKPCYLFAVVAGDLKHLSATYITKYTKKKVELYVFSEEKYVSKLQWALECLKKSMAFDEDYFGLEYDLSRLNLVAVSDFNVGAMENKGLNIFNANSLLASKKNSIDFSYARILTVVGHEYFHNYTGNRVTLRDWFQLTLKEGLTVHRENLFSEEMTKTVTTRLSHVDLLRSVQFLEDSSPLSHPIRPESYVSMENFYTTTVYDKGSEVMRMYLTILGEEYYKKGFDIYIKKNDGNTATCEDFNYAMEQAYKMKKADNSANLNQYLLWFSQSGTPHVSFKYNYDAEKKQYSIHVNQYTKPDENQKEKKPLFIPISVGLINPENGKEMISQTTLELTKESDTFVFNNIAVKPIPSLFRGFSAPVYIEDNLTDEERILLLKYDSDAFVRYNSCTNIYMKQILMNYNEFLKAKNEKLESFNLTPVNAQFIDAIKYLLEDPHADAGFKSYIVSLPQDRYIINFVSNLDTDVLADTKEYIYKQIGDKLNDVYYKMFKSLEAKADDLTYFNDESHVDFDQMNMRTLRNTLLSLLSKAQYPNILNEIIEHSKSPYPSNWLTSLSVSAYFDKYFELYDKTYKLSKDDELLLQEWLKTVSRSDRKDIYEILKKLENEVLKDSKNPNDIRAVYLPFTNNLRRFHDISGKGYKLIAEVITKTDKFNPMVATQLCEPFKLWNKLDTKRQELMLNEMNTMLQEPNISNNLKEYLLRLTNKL
# Assay: P. falciparum M1AAP inhibitors, biochemical, fluorogenic H-Leu-NHMec substrate, 1536-well (AID 1445);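 also: plate controls were DMSO full reaction for no effect and no enzyme background for full effect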
# Conditions: recombinant M1AAP, H-Leu-NHMec fluorogenic kinetic assay; at 30 µM, stronger effect = higher value unless noted
row,SMILES,inhibition
1,COCCn1c(SCC(=O)Nc2cccc(OC)c2)nc2c(oc3ccccc32)c1=O,-5.31% (inactive)
2,CSc1nnc(-c2cc[n+](C)cc2)n1CCO,-2.01% (inactive)
3,COc1ccc(Oc2c(C)oc3c(CN(C)C)c(O)ccc3c2=O)cc1,2.59% (inactive)
4,COc1cc(/C=N/NC(=O)c2cccnc2)ccc1OCC(=O)Nc1c(C)cc(C)cc1C,5.36% (inactive)
5,O=C(CSc1ncc(C(F)(F)F)cc1Cl)NCC1CCCO1 (stereo not drawn),0.4% (inactive)
6,CC(=O)Nc1ccc(S(=O)(=O)Nc2nc3ccccc3nc2Nc2ccc(O)cc2)cc1,29.4% (inactive)
7,O=C(O)Cn1cc(/C=N/NC(=O)c2cc3cc(Br)ccc3o2)c2ccccc21,18.5% (inactive)
8,Cc1ccc(NC(=O)NCc2ccc3c(c2)OCO3)cc1C,0.33% (inactive)
9,COc1ccc(Nc2nc3ccccc3nc2NS(=O)(=O)c2cccs2)cc1,10.1% (inactive)
10,Nc1ccccc1SCc1ccccc1Cl,1.31% (inactive)
11,O=C(Nc1cccc(F)c1)c1cc(S(=O)(=O)N2CCOCC2)cs1,9% (inactive)
12,CCC(=O)N(Cc1ccco1)C1CC(=O)N(c2ccccc2)C1=O (stereo not drawn),0.67% (inactive)
13,CSc1ncccc1C(=O)OCC(=O)N(C)C,7.72% (inactive)
14,O=C(CCC1CCCN(C(=O)c2ccncc2)C1)NCc1ccc(F)c(F)c1 (stereo not drawn),1.64% (inactive)
15,CC(c1ccccc1)n1c(Cn2ncc3ccccc3c2=O)n[nH]c1=S (stereo not drawn),7.12% (inactive)
16,Cc1ccc(NC(=O)COC(=O)CNC(=O)c2ccc(C)s2)cc1,5.25% (inactive)
17,CC(=O)N1CCN(c2ccc(Oc3nnnn3-c3ccccc3)cc2)CC1,2.19% (inactive)
18,Cn1nc(C(C)(C)C)cc1NC(=O)Nc1ccc(F)cc1F,6.33% (inactive)
19,O=c1c2ccccc2nc(-c2ccc(Cl)c(Cl)c2)n1O,0.17% (inactive)
20,CC1CCc2nc3ccc(S(=O)(=O)N4CCC(C(=O)N5CCCCCC5)CC4)cc3c(C(=O)O)c2C1 (stereo not drawn),13.6% (inactive)

row,SMILES,inhibition
1,CCOc1cc(C2C(C(=O)OC(C)C)=C(C)NC3=C2C(=O)CCC3)cc([N+](=O)[O-])c1O (stereo not drawn),21.4% (inactive)
2,O=C(NCc1ccccn1)C1CCN(S(=O)(=O)c2cc(Cl)ccc2Cl)CC1,3.1% (inactive)
3,Cc1cc(NC(=O)CSc2nc3ccsc3c(=O)n2CCCCC(=O)O)no1,7.32% (inactive)
4,CCN(CC)S(=O)(=O)c1ccc(-c2nnc(SCC(C)=O)o2)cc1,26.5% (active)
5,O=C(NCc1ccc2c(c1)OCO2)C1CCCN(S(=O)(=O)c2cccc3nonc23)C1 (stereo not drawn),27.8% (active)
6,O=C(NN1C(=O)C2C3C=CC(O3)C2C1=O)c1cccc(O)c1 (stereo not drawn),6.69% (inactive)
7,COc1cc(S(=O)(=O)NCc2cccnc2)c(OC)cc1Br,-4.04% (inactive)
8,CC(/C=C/c1ccccc1)=N\NC(=O)c1cc(C)nc2ccccc12,7.74% (inactive)
9,NS(=O)(=O)c1ccc(N2N=C(c3ccccc3)CC2c2ccccc2)cc1 (stereo not drawn),19.1% (inactive)
10,Cc1ccc(Cl)cc1N1CCN(C(CC(C)C)c2nnnn2CC2CCCO2)CC1 (stereo not drawn),-6.33% (inactive)
11,CN(C)CCNC(=O)NC1CCCCC1,4.13% (inactive)
12,O=C(CSc1nc2ccccc2s1)NCCOc1ccc(Cl)cc1,-0.05% (inactive)
13,CCOc1ccc2nc(NC(=O)CSc3ccc(Cl)cc3)sc2c1,2.68% (inactive)
14,O=c1cc(-c2ccccc2)c2ccc(O)c(CN3CCCCC3)c2o1,11.4% (inactive)
15,CCc1ccc(S(=O)(=O)Nc2ccc(-c3nc4cccnc4s3)cc2)s1,27.2% (active)
16,N#CC(=NCc1cccnc1)C1=C(O)c2ccccc2C1=O,-2.18% (inactive)
17,O=C(Cc1ccc(-c2ccccc2)cc1)NCc1ccccc1,-0.4% (inactive)
18,CCOc1ccc(C(=O)N[C@H](C(=O)Nc2ccc(OC)c(S(=O)(=O)N3CCOCC3)c2)C(C)C)cc1,2.14% (inactive)
19,O=S(=O)(Nc1ccc(O)c(Sc2nc3ccccc3s2)c1)c1ccc(F)cc1,7.05% (inactive)
20,CCOC(=O)c1coc(CNC(=O)c2c(C)oc3c2CCCC3)c1,4.14% (inactive)

row,SMILES,inhibition
1,COC(=O)N/N=C/c1cc([N+](=O)[O-])cc(Br)c1O,19.9% (inactive)
2,COc1c(O)cc2oc(-c3ccc(O)cc3)cc(=O)c2c1O,17.2% (inactive)
3,CC(C)(C)NC(=O)COc1ccccc1C#N,-0.28% (inactive)
4,CCOC(=O)C(=O)Nc1nnc(SCc2ccc(F)cc2)s1,2.28% (inactive)
5,COC(=O)C1=C(N)Oc2cc(C)n(CCCn3ccnc3)c(=O)c2C1c1ccc(Cl)cc1 (stereo not drawn),27.9% (active)
6,Fc1cccc(Nc2nc(Cl)nc(Cl)n2)c1,8.99% (inactive)
7,CCOc1cc(/C=C2\SC(=O)N(c3ccc(O)cc3)C2=O)ccc1O,15.2% (inactive)
8,NNC(=O)c1ccc2c(c1)S(=O)(=O)NNC2=O,8% (inactive)
9,O=C(O)c1cc(-c2ccco2)nc2ccc(Br)cc12,5.53% (inactive) and 27.5% (active)
10,CCN(CC)CCN(C(=O)c1ccc(S(=O)(=O)N2CCCCC2)cc1)c1nc2cc3c(cc2s1)OCO3,-2.92% (inactive)
11,O=C1OC(c2cccs2)=N/C1=C\c1ccc(-c2ccccc2Cl)o1,15.5% (inactive)
12,COc1ccc(-n2c(NC(=O)c3ccco3)c(C#N)c3nc4ccccc4nc32)cc1,3.92% (inactive)
13,COc1ccc(-n2cnnc2SCC(=O)Nc2cc(S(=O)(=O)N3CCCCC3)ccc2C)cc1,3.33% (inactive)
14,Cc1ccsc1C1NC(=O)c2c(sc3c2CCN(C)C3)N1 (stereo not drawn),25.9% (active)
15,CC(=O)Nc1cc(C(=O)OC(C(=O)c2ccccc2)c2ccccc2)ccc1C (stereo not drawn),2.38% (inactive)
16,COc1cccc(/C=N\NC(=O)Cn2nnc3ccccc32)c1O,1.18% (inactive)
17,CCOc1ccc(C2c3c(oc4ccccc4c3=O)C(=O)N2CCCN2CCOCC2)cc1 (stereo not drawn),2.52% (inactive)
18,N=c1c(C(=O)NC2CCCC2)cc2c(=O)n3ccccc3nc2n1CCN1CCOCC1,12.5% (inactive)
